Among the data in PubChem BioAssay (NCI) are growth values, retold here.

Compounds without any hit were thinned out: in the full panel of roughly 83,000, 20% have a hit.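 Results are percent growth after 48 hours of single-concentration exposure. 100 means growth as in untreated cells, lower positive values show inhibition; negative values down to -100 show cell death.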 Values without a mark were called inactive. The source made the active and inactive calls. Rule for the calls: active = growth percent below 10; inactive = the rest.

The test system of this assay is SK-MEL-5 melanoma. The experiment in a line: NCI-60 one-dose screen, 48 h (100 = growth as untreated, 0 = no growth, -100 = all killed). Particulars: 10 µM unless noted.
In the case of `CCCC1CCCCN1C(=O)OCC(C)C` (stereo not drawn), the growth was 109%.

Regarding `N#CC1C(=N)Cc2ccccc2-c2ccccc21` (stereo not drawn), the growth was 40.7%.

`Cc1cc(C)nc(NC(N)=NCCc2ccccc2)n1`: the growth was 22%.

On to `N=c1c(S(=O)(=O)c2ccccc2)cc2c(=O)n3ccccc3nc2n1C1CCCC1`, for which the growth is 84.2%.

Turning to `CCOc1ccc(NC(=O)c2ccccc2-c2ccccc2C(=O)O)cc1`, the growth is 106%.

For `CCCCC[C@H]1C/C=C2/C(=O)C=C[C@@H]2C/C=C\CCCC(=O)O[C@@H](CCCCC)C/C=C2/C(=O)C=C[C@@H]2C/C=C\CCCC(=O)O1`, the growth was -97.4% (active).

For the compound `CC(C)=CCC/C(C)=C/CC/C(C)=C/CC/C(C)=C/CSC[C@H](NC(=O)CCCCCN1CCN(C)CC1)C(=O)NC1CCCCC1`, the growth was 97.9%.

For the compound `O=C(/C=C/c1ccc2ccccc2c1)Nc1ncc(Cc2ccccc2)s1`, the growth was 92.8%.

As for `C=C(C)[C@@H]1CC[C@]2(C(=O)O)CC[C@]3(C)[C@H](CC[C@@H]4[C@@]5(C)C/C(=C/c6ccc(OC)cc6)C(=O)C(C)(C)[C@@H]5CC[C@]43C)[C@@H]12`, the growth is 6.21% (active).

In the case of `COc1ccc2c(c1)c(-c1nc(-c3cn(C)c4ncccc34)cs1)cn2CCCN1CCCCC1`, the growth was 28.6%.

Take `Nc1ccc(Br)cn1`: the growth is 100%.

For `COc1cccc(-c2nn(-c3ccccc3)cc2-c2ccnc(NCCNS(=O)(=O)c3ccc(Cl)cc3)c2)c1`, the growth is -13.7% (active).

Regarding `COc1ccc(C2CC(=O)c3c(nc4ccc(Cl)cc4c3N)C2)cc1` (stereo not drawn), the growth is 98.3%.

Take `CC1(n2nnnc2N2CCCN(c3ncccc3N)CC2)CCC1`: the growth is 86.3%.

With `O=C(O[C@@H]1Cc2c(O)cc(O)cc2O[C@@H]1c1cc(O)c(O)c(O)c1)c1cc(O)c2c(c1)OCO2`, the growth was 98.5%.

`COc1cc(-c2nc(-c3ccccc3)c(-c3ccccc3)[nH]2)cc(OC)c1O`: the growth was -8.78% (active).

Take `C=C(C)[C@@H]1CC[C@]2(C(=O)O)CC[C@]3(C)[C@H](CC[C@@H]4[C@@]5(C)C/C(=C/c6cccc(I)c6)C(=O)C(C)(C)[C@@H]5CC[C@]43C)[C@@H]12`: the growth was 13.9%.

With `NC1=NN=C2N(N)C(=O)c3cnn(-c4ccccc4)c3N2c2nc(-c3ccccc3)cc(-c3ccccc3)c21`, the growth is 94%.

For `CCSc1ncnc2c1ncn2C1OC(CO)C(O)C1O` (stereo not drawn), the growth was 32.6%.

Take `COc1ccc(-c2nc3ccccn3c2-c2nc3ccc(Cl)cc3[nH]2)cc1`: the growth is 83%.

Take `CC(=O)OC[C@]12CC[C@@H](/C(C)=N/O)[C@@H]1[C@H]1CC[C@@H]3[C@@]4(C)CCCNC(C)(C)[C@@H]4CC[C@@]3(C)[C@]1(C)CC2`: the growth is 51.3%.

In the case of `OCC12CCCC(CO)(COC1)C2O` (stereo not drawn), the growth was 99.8%.

In the case of `Cc1ccc(N(CC(=O)Nc2ccc(S(=O)(=O)N3CCC(N4CCCC4)CC3)cc2)S(=O)(=O)c2ccc(Cl)cc2)cc1`, the growth is -97.6% (active).

On to `CC[C@]12C=CCN3CC[C@@]4(c5cc([C@H]6CCC(=O)N6)c(OC)cc5N(C)[C@H]4[C@@](O)(C(=O)OC)[C@@H]1OC(C)=O)[C@@H]32`, for which the growth is 99.8% [2.5 µM].

Consider `Brc1ccc(Cn2nnnc2-c2ccn(-c3ccccc3)n2)cc1`, for which the growth is 74%.

As for `Cc1ccc2oc(=O)cc(-c3sc(N4CCCCC4)nc3-c3ccccc3)c2c1`, the growth is 91.3%.

Regarding `CC1(C)CC[C@]2(C(=O)Nc3ccccn3)CC[C@]3(C)C(=CC[C@@H]4[C@@]5(C)C/C(=C/c6ccncc6)C(=O)C(C)(C)[C@@H]5CC[C@]43C)[C@@H]2C1`, the growth is -49.8% (active).

On to `Nc1c(C(=O)Nc2cccc3ccccc23)sc2nc3c(cc12)CCCC3`, for which the growth was 28.2%.

Take `COc1ccc(OCC(CO)N2CCN(c3ccccc3)CC2)cc1` (stereo not drawn): the growth was 104%.

As to `Clc1ccc2[nH]cc(-c3nc(-c4c[nH]c5ncccc45)cs3)c2c1`, the growth is 64.9%.

For `C=C(C)[C@@H]1CC[C@]2(CN)CC[C@]3(C)[C@H](CC[C@@H]4[C@@]5(C)CCC(=O)NC(C)(C)[C@@H]5CC[C@]43C)[C@@H]12`, the growth was 61.6%.

Take `C/C(=N\Nc1ccc2ccccc2n1)c1ccccn1`: the growth was -57.5% (active).

For the compound `C[N+](C)(CCCCCC[N+](C)(C)C1c2ccccc2-c2ccccc21)C1c2ccccc2-c2ccccc21`, the growth was 111%.
